Laboratory results reported in PubChem BioAssay (NCI).
About 79,000 compounds went through this panel and 15% of them were active in at least one assay; those are over-represented in the sample as a whole. Calls of active or inactive are those of the source. Cut-off read from the data, not from the text of the source: active = growth inhibition above about 70%; inactive = the rest.

Experiments:
[1] = NCI Yeast Anticancer Drug Screen. Data for the rad50 strain (AID 155);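 note: 0% = growth of vehicle-only cultures of the same strain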; conditions: S. cerevisiae rad50 strain growth inhibition; at 50.0 µM; stronger effect = higher value
Summary of the method: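 Genetically altered yeast (DNA repair pathway); compound treatment; growth inhibition vs vehicle ctrl.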

[2] = NCI Yeast Anticancer Drug Screen. Data for the mlh1 rad18 strain (AID 175); conditions: S. cerevisiae mlh1 rad18 strain growth inhibition; at 50.0 µM; stronger effect = higher value
Summary of the method: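 Growth inhibition of the yeast strain was measured after compound exposure and expressed relative to vehicle-treated controls. The strain carries defined defects in DNA damage repair.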

[3] = NCI Yeast Anticancer Drug Screen. Data for the sgs1 mgt1 strain (AID 161);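 note: 0% = growth of cultures given vehicle only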; conditions: S. cerevisiae sgs1 mgt1 strain, at 50.0 µM, stronger effect = higher value
Summary of the method: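 Percent growth inhibition was derived by comparing compound-exposed mutant yeast with vehicle-exposed cultures. The strain carries alterations in DNA damage repair.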

[4] = NCI Yeast Anticancer Drug Screen. Data for the cln2 rad14 strain (AID 165);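 note: 0% = growth equal to vehicle treated cultures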; conditions: S. cerevisiae cln2 rad14 strain, at 50.0 µM, stronger effect = higher value
Summary of the method: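 Yeast carrying cln2 and rad14 alterations (cell cycle control and DNA damage repair) were exposed to compounds. Growth inhibition was measured against vehicle-treated controls.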

[5] = NCI Yeast Anticancer Drug Screen. Data for the bub3 strain (AID 167); conditions: S. cerevisiae bub3 mutant strain, at 50.0 µM, stronger effect = higher value
Summary of the method: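 Yeast carrying a defined mutation is treated with each compound, and growth is compared with that of vehicle-exposed cells to give inhibition.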

[6] = NCI Yeast Anticancer Drug Screen. Data for the mec2-1 strain (AID 157); conditions: S. cerevisiae mec2-1 strain, at 50.0 µM, stronger effect = higher value
Summary of the method: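 mec2-1 yeast strain, carrying an alteration in DNA damage repair or cell cycle control, was exposed to compounds; growth inhibition was measured relative to vehicle-treated controls.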

| SMILES | growth inhibition [1] | growth inhibition [2] | growth inhibition [3] | growth inhibition [4] | growth inhibition [5] | growth inhibition [6] |
| --- | --- | --- | --- | --- | --- | --- |
| CCOC(=O)C(C#N)C(C(C)=O)C(=O)OCC (stereo not drawn) | 9.15% (inactive) | 31.4% (inactive) |  |  |  |  |
| Cc1ccc(NC2=N/C(=C/c3ccccc3)C(Cl)=N2)cc1 | -10.1% (inactive) | -51% (inactive) | 16.9% (inactive) | 10.9% (inactive) | 14.3% (inactive) |  |
| CC1=C(/C=C/C(C)=C/C=C/C(C)=C/C(=O)Nc2ccc(O)cc2)C(C)(C)CCC1 | -28.4% (inactive) |  |  | 6.45% (inactive) | 12.2% (inactive) |  |
| Oc1cc(Br)ccc1C=Nc1ccc(N2CCCCC2)cc1 | 25.4% (inactive) | 17.8% (inactive) |  |  |  | 10.5% (inactive) |
| CCOC(=O)NC(C)(C)CN(C(=O)OCC)c1ccccc1 | -31.4% (inactive) | -10.7% (inactive) |  |  |  |  |
| COc1ccc2cc(CN3CCC(C4CCNCC4)CC3)ccc2c1 | 15.6% (inactive) | 86% (active) | 1.55% (inactive) | 14.7% (inactive) | 20.8% (inactive) |  |
| CCC(=O)CC1CCCC(CC(=O)CC)N1C (stereo not drawn) | -4.6% (inactive) | 17.6% (inactive) |  |  |  | -2.55% (inactive) |
| N#C/C=C1\C=CC(O)C(O)C1OC1OC(CO)C(O)C(O)C1O (stereo not drawn) | 21.6% (inactive) | -62.7% (inactive) |  | 27.6% (inactive) | 12.9% (inactive) |  |
| S=C(S)NC1CCCCCCCCCCC1 | 45.8% (inactive) | 39% (inactive) |  |  |  | 23.8% (inactive) |
| CC1=NN(c2ccccc2)C(=O)C1CCC#N (stereo not drawn) | 10.6% (inactive) | 31.4% (inactive) |  |  |  | -12.9% (inactive) |
| CCCCCCCCCCCCCCCCOc1ccc(C(=O)NN)cc1N | -18.6% (inactive) | -14.6% (inactive) |  |  |  | -29.9% (inactive) |
| CCN(CC)CCCOC(=O)N(Cc1ccc(Cl)cc1)C1CC1 | 51.2% (inactive) | 46.6% (inactive) |  |  |  | 12.8% (inactive) |
| Nc1nc(N)nc(-c2ccccc2Cl)n1 | 3.65% (inactive) | 32.2% (inactive) |  |  |  | -10.8% (inactive) |
| O=C(O)c1cc(C(=O)O)cc([N+](=O)[O-])c1 | -3.75% (inactive) | 7.35% (inactive) | 4.75% (inactive) | 0.25% (inactive) | 8.3% (inactive) |  |
| Cc1ccc(OCC2OC(n3cnc4nc(Cl)nc(Cl)c43)CC2Oc2ccc(C)cc2)cc1 (stereo not drawn) | 36% (inactive) | 15.2% (inactive) | 50.5% (inactive) | 50.2% (inactive) | 57.6% (inactive) |  |
| O=C(O)CCCC(=O)Nn1c(Cc2ccc(Cl)cc2)n[nH]c1=O | 7.75% (inactive) | -1.85% (inactive) | 34.5% (inactive) | -6.3% (inactive) | -7.15% (inactive) |  |
| COc1cc(/C=N/NC(=O)c2ccncc2)cc(OC)c1OC | -14.2% (inactive) | -16.5% (inactive) |  |  |  |  |
| O=[N+]([O-])c1ccc2nc3c(nc2c1)-c1cccc2cccc-3c12 | 2.15% (inactive) | 12.3% (inactive) |  |  |  | -15.9% (inactive) |
| CC1CCN(c2ccc([N+](=O)[O-])cc2)CC1 | -17.6% (inactive) | -9.05% (inactive) |  |  |  | -29.9% (inactive) |

| SMILES | growth inhibition [1] | growth inhibition [2] | growth inhibition [3] | growth inhibition [4] | growth inhibition [5] | growth inhibition [6] |
| --- | --- | --- | --- | --- | --- | --- |
| O=C1NC(c2ccc3ccccc3c2)Nc2ccccc21 (stereo not drawn) | -2.85% (inactive) | 19.1% (inactive) |  |  |  | -9.2% (inactive) |
| CC(=O)c1cccc(OCc2ccccc2)c1 | 6.4% (inactive) | 8.4% (inactive) |  |  |  | 2.75% (inactive) |
| COc1c(O)ccc(C2=Cc3ccc(O)cc3OC2)c1OC | 80.2% (active) | -25.6% (inactive) | 88.2% (active) | 88.3% (active) | 88.7% (active) |  |
| OCc1ccccc1OC1OC(CO)C(O)C(O)C1O (stereo not drawn) | 18.5% (inactive) | -50.9% (inactive) | 16.4% (inactive) | -0.45% (inactive) | 21.6% (inactive) |  |
| CCOC(=O)c1c(N)sc2c1CCN(Cc1ccccc1)C2 | 39.4% (inactive) | 21.9% (inactive) |  |  |  |  |
| c1ccc2c(c1)OCCOCCOc1ccccc1OCCOCCO2 | 3.15% (inactive) | 15.1% (inactive) |  |  |  | 10.8% (inactive) |
| CCC/C(Cl)=N/OC(=O)Nc1cccc(F)c1 | -2.75% (inactive) | 41.5% (inactive) |  | 16.6% (inactive) | 45% (inactive) |  |
| CNC(=O)c1cccnc1 |  | -8.35% (inactive) | -20.6% (inactive) | 6.7% (inactive) | -12.2% (inactive) | -26% (inactive) |
| C/C=C(/C)N(C(C)=O)N(C(C)=O)c1ccc([N+](=O)[O-])cc1[N+](=O)[O-] | 5.75% (inactive) | -3.3% (inactive) |  |  |  |  |
| CCOC(=O)C1CCC(C(=O)OCC)N1c1ccc(C=O)cc1 (stereo not drawn) | 16.1% (inactive) | -3.45% (inactive) |  |  |  |  |
| C=CCn1c2c(c3ccccc3c1=O)C(=O)c1ccccc1-2 |  | -49.9% (inactive) | 1.7% (inactive) | 30.9% (inactive) | -8.5% (inactive) | -6.5% (inactive) |
| O=C1c2cccnc2-c2nccc3ccnc1c23 |  | -37.7% (inactive) | 63% (inactive) | 45.6% (inactive) | 57.5% (inactive) | 58.8% (inactive) |
| C/C(=C\COc1cc(O)c2c(c1)C(=O)c1cc(C)cc(O)c1C2=O)CCC1OC1(C)C (stereo not drawn) |  | -53.7% (inactive) |  | -0.65% (inactive) | -12.4% (inactive) | -22.9% (inactive) |
| Cn1c2c(c3ccccc3c1=O)C(=O)c1ccccc1-2 |  |  | 9.3% (inactive) | 26.1% (inactive) | 7.7% (inactive) | -14.2% (inactive) |
| O=C(/C=C/C=C/c1ccccc1)c1ccc(Cl)cc1 | -12.3% (inactive) | 3.5% (inactive) |  |  |  |  |
| CCCCCCCCCCCCCCCC(C)(C)O | -29% (inactive) | 5.1% (inactive) |  |  |  |  |
| Cn1/c(=N\N=C\C(=O)O)sc2ccccc21 |  |  |  |  |  | -13.8% (inactive) |
| O=C(CC(CC(=O)c1ccccc1)c1ccco1)c1ccccc1 |  | -8.65% (inactive) |  |  |  | -17.2% (inactive) |
| CC(=O)C(C(C)=O)c1ccccc1 |  | -5.75% (inactive) | 3.05% (inactive) |  | 4.05% (inactive) | 2.7% (inactive) |

| SMILES | growth inhibition [1] | growth inhibition [2] | growth inhibition [3] | growth inhibition [4] | growth inhibition [5] | growth inhibition [6] |
| --- | --- | --- | --- | --- | --- | --- |
| CC(=O)C1=C(C)N2C(=NC3=C(CCc4ccccc43)C2c2cccc(Br)c2)S1 (stereo not drawn) |  | -20.5% (inactive) | -19.4% (inactive) | 3.2% (inactive) | -7.5% (inactive) | -27.4% (inactive) |
| O=C1C=CC=C/C1=C1\N=C(c2ccccc2OCC(=O)c2ccc(Br)cc2)SS1 |  | -43.5% (inactive) | 12.8% (inactive) | 8.75% (inactive) | -0.75% (inactive) | 18.1% (inactive) |
| CCO/C=N\C1=C(C#N)SC2=N/C(=C\c3ccc(OC)cc3)C(=O)N21 |  | -57.8% (inactive) | 7.35% (inactive) | 6.45% (inactive) | -2.1% (inactive) | -25.1% (inactive) |
| COc1ccc(C(CCl)(CCl)c2ccc(OC)c(N)c2)cc1N |  | 28.6% (inactive) |  |  |  | 14% (inactive) |
| Cc1ccc(S(=O)(=O)Nc2ccccc2C2Nc3ccccc3C(=O)O2)cc1 (stereo not drawn) | -23.5% (inactive) | -13.1% (inactive) |  |  |  |  |
| COc1cc2c(cc1O)C(Cc1ccc(OC)c(OC)c1)N(C)CC2 (stereo not drawn) | 4.25% (inactive) | 2.35% (inactive) |  |  |  |  |
| Cc1ccc(-c2noc(CC(=O)c3ccc([N+](=O)[O-])cc3)n2)cc1 |  |  |  |  |  | 5.85% (inactive) |
| C[N+](C)(CCNC(=O)c1cccc2cc3ccccc3nc12)Cc1ccc([N+](=O)[O-])s1 |  | -36.7% (inactive) | -12.7% (inactive) | 4.1% (inactive) | -40% (inactive) | -37.2% (inactive) |
| Cc1cccc(NNC(=S)Nc2ccccc2)c1 | 18.1% (inactive) | 5.05% (inactive) |  |  |  |  |
| CCOC(=O)COc1cc(-c2ccccc2)nc2cc(F)ccc12 |  | -25.9% (inactive) | 0.25% (inactive) | -18.4% (inactive) | -4.1% (inactive) | 7.95% (inactive) |
| NC(=S)N/N=C/c1cc([N+](=O)[O-])ccc1Cl | 10.8% (inactive) | 10.2% (inactive) |  |  |  |  |
| COc1ccc(C(=O)CC2CCCC(CC(=O)c3ccc(OC)cc3)N2C)cc1 (stereo not drawn) |  |  |  |  |  | -6.05% (inactive) |
| N#C/C(=C/c1c(O)ccc2ccccc12)C(N)=O | 33.7% (inactive) | 60.9% (inactive) |  |  |  |  |
| CCOC(=O)C(CNc1ccccc1)C(=O)OCC | -25.4% (inactive) | -11.7% (inactive) |  |  |  |  |
| Cc1ccc(NCN2C(=O)c3ccccc3C2=O)cc1Cl | 20.1% (inactive) | 28.3% (inactive) |  |  |  |  |
| COc1ccc(/C=N/N2C(=O)c3ccccc3C2=O)cc1OC |  | 6.3% (inactive) |  |  |  | 1.2% (inactive) |
| CCOc1cc2c(cc1O)/C(=N/NS(=O)(=O)c1ccc(C)cc1)C[C@@H]1[C@@H]2CC[C@]2(C)[C@@H](O)CC[C@@H]12 |  | 4.4% (inactive) | 4.05% (inactive) | 35.4% (inactive) | 14.1% (inactive) | 26.9% (inactive) |
| O=C(CCc1ccc(O)c(O)c1)c1ccc(O)c(O)c1O |  | -33.9% (inactive) | 9.1% (inactive) | 2.6% (inactive) | -17.1% (inactive) | -19.9% (inactive) |
